Data from PubChem BioAssay (Tox21).
A number with no mark means an inactive call. Calls of active or inactive are those of the source. Calls come from the whole dose curve.

Each compound was assayed against Androgen receptor (Homo sapiens) (UniProt P10275) (assay: qHTS assay to identify small molecule agonists of the androgen receptor (AR) signaling pathway in the presence of an antagonist (AID 1259381; note: nearly all actives have a fitted effect of over 15% in size)). Details: MDA-kb2 MMTV-luciferase, AR agonist + nilutamide, 16 h; series mostly up to 92.4 µM; activation: at the top concentration.
From the text: National Center for Advancing Translational Sciences [NCATS] NIH Chemical Genomics Center [NCGC] U.S. Environmental Protection Agency [EPA] National Institutes of Environmental Health Sciences [NIEHS] National Toxicology Program [NTP] Assay overview: Androgen receptor (AR) is an important member of nuclear receptor family. Its signaling plays a critical role in AR-dependent prostate cancer and other androgen related diseases. Considerable attention has been given in the past decades to develop methods to study and screen for the environmental chemicals that have the potential to interfere with metabolic homeostasis, reproduction, developmental and behavioral functions. Therefore AR binding assay for screening against androgen agonists and antagonists can be used to identify potential endocrine disruptors. MDA-kb2 cells (from ATCC, deposited by Wilson et al.) are human breast carcinoma cells that were stably transfected with a luciferase reporter gene under control of the MMTV promoter that contains response elements for both androgen receptor (AR) and glucocorticoid receptor (GR). This particular screening for measuring luciferase reporter gene activity using MDA-kb2 cells against Tox21 10K library compounds is a confirmation study on agonist mode screening in the presence of AR-antagonist compound (Nilutamide) at 3.0uM final concentration.
Assay Protocol Summary: MDA-kb2 cells (cells cultured without CO2) were dispensed at 3,000 cells/well in 4uL of culture medium into white wall/solid-bottom 1536-well plates (Corning Life Sciences, Corning, NY) using a Multidrop Combi (Thermo Fisher Scientific Inc., Waltham, MA) dispenser. The assay plates were incubated at 37C and 0% CO2 for 5hr. One uL of 3.0uM (final concentration) Nilutamide or assay buffer was added using two separate tips of Flying Reagent Dispenser (FRD, Aurora Discovery, San Diego, CA). Then 23nL of compounds dissolved in DMSO at 15 concentrations and positive controls were transferred to the assay plates using a Pintool station (Wako, San Diego, CA). The assay plates were incubated at 37C and 0% CO2 for 16hr. For luciferase read, 4uL/well ONE-Glo reagent (Promega Corporation, Madison, WI) was added to each well of the assay plates using FRD. After 30min incubation at room temperature, the luminescence signal was measured using a ViewLux plate reader (PerkinElmer, Shelton, CT).
% is set by controls: 0 for no effect and ±100 for the full control effect; potency is the fitted concentration of half-maximal effect.

Chain of Androgen receptor (Homo sapiens) (P10275 whole entry, looked up): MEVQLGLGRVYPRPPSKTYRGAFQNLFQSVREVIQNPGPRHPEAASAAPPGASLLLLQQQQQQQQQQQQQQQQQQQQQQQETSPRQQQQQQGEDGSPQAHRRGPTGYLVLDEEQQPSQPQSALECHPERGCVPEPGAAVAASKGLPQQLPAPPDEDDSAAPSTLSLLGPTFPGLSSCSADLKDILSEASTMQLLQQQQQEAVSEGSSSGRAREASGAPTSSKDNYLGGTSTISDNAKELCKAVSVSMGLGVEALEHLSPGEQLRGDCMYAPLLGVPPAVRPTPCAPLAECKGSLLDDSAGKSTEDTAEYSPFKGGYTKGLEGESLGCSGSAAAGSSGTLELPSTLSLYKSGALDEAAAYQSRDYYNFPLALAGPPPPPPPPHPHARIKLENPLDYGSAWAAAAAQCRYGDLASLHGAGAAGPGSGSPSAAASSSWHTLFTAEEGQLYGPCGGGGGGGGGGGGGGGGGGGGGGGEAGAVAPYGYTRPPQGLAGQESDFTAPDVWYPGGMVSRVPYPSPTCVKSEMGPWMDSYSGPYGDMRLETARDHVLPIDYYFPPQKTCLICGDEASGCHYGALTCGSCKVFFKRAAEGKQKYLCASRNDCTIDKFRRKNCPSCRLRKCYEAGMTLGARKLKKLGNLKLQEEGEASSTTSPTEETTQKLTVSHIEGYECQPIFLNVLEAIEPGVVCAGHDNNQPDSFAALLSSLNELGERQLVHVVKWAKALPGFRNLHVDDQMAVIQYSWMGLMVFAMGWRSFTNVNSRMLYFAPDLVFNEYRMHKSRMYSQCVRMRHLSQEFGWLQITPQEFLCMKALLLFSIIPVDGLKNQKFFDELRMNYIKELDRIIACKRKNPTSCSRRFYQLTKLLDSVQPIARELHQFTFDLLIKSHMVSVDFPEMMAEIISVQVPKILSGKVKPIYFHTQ

| Structure (SMILES) | activation [%] | Potency |
| --- | --- | --- |
| OC(Cc1ccccc1Cl)(Cn1[nH]cnc1=S)C1(Cl)CC1 (stereo not given) | -7.65 |  |
| c1ccc(-c2ccccc2-c2ccccc2)cc1 | -2.87 |  |
| Cc1ccc(N(SC(F)(Cl)Cl)S(=O)(=O)N(C)C)cc1 | -8.72 |  |
| COc1cc(OC)c(OC)cc1C=O | -0.263 |  |
| O=S(=O)(C(Cl)(Cl)Cl)C(Cl)(Cl)Cl | -10 |  |
| ClC(Cl)=C(c1ccc(Cl)cc1)c1ccccc1Cl | -1.31 |  |
| Nc1ccc([N+](=O)[O-])cc1 |  | 61.1 µM (active) |
| CO/C=C(/C(=O)OC)c1ccccc1Oc1cc(Oc2ccccc2C#N)ncn1 | -11.1 |  |
| CCOC(=O)C(O)(c1ccc(Cl)cc1)c1ccc(Cl)cc1 |  | inactive |
| CCN(CC)C(=O)Cl | -1.51 |  |
| CNC(=O)Oc1cc(C)c(SC)c(C)c1 |  | 12.2 µM (active) |
| Cc1cc(C(C)(C)c2ccc(O)c(C)c2)ccc1O | -9.98 |  |
| Cc1cc(C)c(C(=O)P(=O)(c2ccccc2)c2ccccc2)c(C)c1 | -5.52 |  |
| Oc1c(I)cc(I)cc1I | 2.06 |  |
| O=C(c1ccccc1)C(Cl)Cl | 5.32 |  |
